This note sets out measurements from PubChem BioAssay (EPA / NIEHS).

Records with an inconclusive call do not appear. Active and inactive are the calls of the source. Rule for the calls, unless noted: active = hit-call score of the fitted dose curve at least 0.9, where 1 is the maximum; inconclusive = response in the unintended direction; inactive = score below 0.9.

Broadly, the AC50 is the concentration at which the activity in the assay is half-maximal.

The test system of assay [1] is Sodium/Iodide Symporter (NIS), SLC5A5 (gene 6528). Briefly: CPHEA_Stoker_NIS_Inhibition_RAIU: CPHEA's Radioactive Iodide Uptake (RAIU) Assay for Sodium/Iodide Symporter (NIS) Inhibition, Stoker and Laws Labs (AID 2283841). An outline of the steps: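 Iodide uptake through human NIS is measured in an engineered HEK293T line. Cells take up 125I (329pM final) for 2 hours at room temperature alongside chemicals at 0.001–100uM. Retained radioactivity is counted, and the signal is expressed against DMSO controls.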

In assay [2] the test system is zebrafish Estrogen Receptor (ER2b), gene 317733. Briefly: ATG_zfER2b_XSP2: Attagene TRANS-FACTORIAL Multi-Species (XSP2) HepG2 Assay for zebrafish Estrogen Receptor (ER2b) (AID 2283823).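 Note: fitted upward as reporter gain over DMSO so potency reflects activation.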 An outline of the steps: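 In this multiplexed trans-activation format, HepG2 cells expressing exogenous NR-Gal4 fusions drive GAL4-UAS reporters. Exposure lasts 24 h, and reporter mRNA induction is read by RT-PCR with capillary electrophoresis detection.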

Assay [3] has as its system frog Estrogen Receptor (ER2), gene 100174814. As to the kind of experiment: ATG_frER2_XSP2: Attagene TRANS-FACTORIAL Multi-Species (XSP2) HepG2 Assay for frog Estrogen Receptor (ER2) (AID 2283828). In short, it runs like this:
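Multiplexed transactivation in HepG2: frog estrogen receptor fused to Gal4 drives a UAS reporter. Signal is reporter mRNA after 24 h treatment.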

The target in assay [4] is Peroxisome proliferator-activated receptor gamma (Homo sapiens) (UniProt P37231). As to the kind of experiment: ATG_hPPARg_XSP2: Attagene TRANS-FACTORIAL Multi-Species (XSP2) HepG2 Assay for human Peroxisome Proliferator-activated Receptor gamma (PPARg) (AID 2283829).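 Note: actives raise reporter mRNA above DMSO so AC50 reflects PPARg activation.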 An outline of the steps:
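Multiplexed transactivation in transfected HepG2 liver cells. Gal4-chimeric receptor activity reported as induced reporter transcript after 24 h.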

Assay [5] concerns the target Nuclear receptor subfamily 1 group I member 2 (Mus musculus) (UniProt O54915). Briefly: ATG_mPXR_XSP2: Attagene TRANS-FACTORIAL Multi-Species (XSP1) HepG2 Assay for mouse Pregnane X Receptor (PXR) (AID 2283831). An outline of the steps:
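Human liver HepG2 cells expressing exogenous receptor-GAL4 chimeras were exposed to test chemicals for 24 h. Induction of reporter mRNA was scored as gain of fluorescence signal over DMSO controls.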

The target of assay [6] is zebrafish Thyroid Hormone Receptor alpha (TRa), thraa (gene 30670) (UniProt Q98867). Briefly: ATG_zfTRa_XSP2: Attagene TRANS-FACTORIAL Multi-Species (XSP1) HepG2 Assay for zebrafish Thyroid Hormone Receptor alpha (TRa) (AID 2283832).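 Note: actives raise zebrafish TRa-Gal4 reporter transcript above DMSO baseline.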 An outline of the steps:
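HepG2 cells transiently transfected with multiplexed GAL4-UAS reporter units expressing chimeric NR-Gal4 proteins; 24 h after dosing, reporter mRNA measured by RT-PCR, FAM labelling, HpaI digestion and capillary electrophoresis; gain of signal versus DMSO baseline.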

For assay [7], the system named is turtle Thyroid Hormone Receptor, alpha (TRa), gene 101949057. As to the kind of experiment: ATG_trTRa_XSP2: Attagene TRANS-FACTORIAL Multi-Species (XSP1) HepG2 Assay for turtle Thyroid Hormone Receptor, alpha (TRa) (AID 2283834).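 Note: hits raise reporter mRNA over the DMSO baseline so AC50 marks activators.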 An outline of the steps: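 Gain-of-signal reporter transcription measured in transiently transfected HepG2 at 24 h post-dose. Fluorescent RT-PCR products were resolved by capillary electrophoresis and compared with DMSO vehicle.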

The nature of assay [8]: ATG_M_61_XSP2: Attagene TRANS-FACTORIAL Multi-Species (XSP2) HepG2 Assay for M61 Transcription Factor (Internal Marker) (AID 2283835; active = hit-call score of the fitted dose curve at least 0.9, where 1 is the maximum; inactive = score below 0.9;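 note: reporter mRNA of an internal background marker read by RT-PCR and capillary electrophoresis; active means a rise in signal above the DMSO baseline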). An outline of the steps: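 First, HepG2 cells are transfected with reporter units under GAL4-UAS control. Next, chemicals are applied for 24 h. Then total RNA is reverse-transcribed, amplified, fluorescently labelled and sized by capillary electrophoresis, with gain of signal scored against DMSO.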

The target in assay [9] is zebrafish Thyroid Hormone Receptor beta (TRb), thrb (gene 30607) (UniProt Q9PVE4). As to the kind of experiment: ATG_zfTRb_XSP2: Attagene TRANS-FACTORIAL Multi-Species (XSP1) HepG2 Assay for zebrafish Thyroid Hormone Receptor beta (TRb) (AID 2283836). An outline of the steps:
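HepG2 cells transiently transfected with multiplexed GAL4-UAS reporter units expressing chimeric NR-Gal4 proteins; read 24 h after dosing. Reporter mRNA quantified by RT-PCR, 6-FAM labelling, HpaI digest and capillary electrophoresis; gain of signal fitted relative to DMSO.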

For assay [10], the target named is human Thyroid hormone Receptor beta (TRb), THRB (gene 7068) (UniProt P10828). As to the kind of experiment: ATG_hTRb_XSP2: Attagene TRANS-FACTORIAL Multi-Species (XSP2) HepG2 Assay for human Thyroid hormone Receptor beta (TRb) (AID 2283840).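 Note: actives raise reporter mRNA so potency reflects agonist-like gain of signal.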 An outline of the steps: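 In this cell-based multiplex, HepG2 liver cells carrying transfected GAL4-UAS reporter constructs are exposed to chemical for 24 hours, then reporter transcripts are measured by RT-PCR with capillary electrophoresis, scored as gain of signal against DMSO.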
Sequence of human Thyroid hormone Receptor beta (TRb), THRB (gene 7068) (P10828 whole entry, looked up, the tested form may be a part): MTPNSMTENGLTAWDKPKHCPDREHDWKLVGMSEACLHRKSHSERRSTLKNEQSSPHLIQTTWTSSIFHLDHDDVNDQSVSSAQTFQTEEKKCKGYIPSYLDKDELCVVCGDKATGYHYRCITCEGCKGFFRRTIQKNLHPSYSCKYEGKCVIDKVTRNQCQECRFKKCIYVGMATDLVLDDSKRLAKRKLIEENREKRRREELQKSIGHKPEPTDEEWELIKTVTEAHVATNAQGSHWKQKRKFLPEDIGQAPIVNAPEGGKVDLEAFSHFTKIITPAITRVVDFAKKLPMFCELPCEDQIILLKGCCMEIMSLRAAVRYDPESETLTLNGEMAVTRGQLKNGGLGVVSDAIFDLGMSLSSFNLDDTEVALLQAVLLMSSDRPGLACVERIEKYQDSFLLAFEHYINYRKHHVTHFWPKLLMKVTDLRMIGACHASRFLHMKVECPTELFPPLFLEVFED

Assay [11] is described as follows: CEETOX_H295R_11DCORT_noMTC: CeeTox H295R High-throughput Steroidogenesis Assay for 11-Deoxycortisol (11DCORT), maximum tolerated concentration (MTC) filtered results only (AID 2283911; active = hit-call score of the fitted dose curve at least 0.9, where 1 is the maximum; inactive = score below 0.9). The settings on record: actives raise or lower the signal. In short, it runs like this: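 Readout is 11-deoxycortisol in culture medium by reverse-phase HPLC with MS/MS, after 48 h chemical treatment of forskolin-primed H295R cells. Values are relative to DMSO and unfiltered for cytotoxicity.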

A short description of assay [12]: CEETOX_H295R_OHPREG_noMTC: CeeTox H295R High-throughput Steroidogenesis Assay for OH-Pregnenolone (OHPREG), maximum tolerated concentration (MTC) filtered results only (AID 2283912; active = hit-call score of the fitted dose curve at least 0.9, where 1 is the maximum; inactive = score below 0.9). The settings on record: actives raise or lower the signal. In short, it runs like this: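 Steroidogenesis in H295R cells (OECD 456, modified): after 48 h forskolin priming and 48 h chemical treatment, secreted 17alpha-hydroxypregnenolone is measured by HPLC-MS/MS. Activity is fitted in both directions against DMSO; concentrations are not filtered by MTT-based MTC.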

Assay [13] can be described thus: CEETOX_H295R_OHPROG_noMTC: CeeTox H295R High-throughput Steroidogenesis Assay for OH-Progesterone (OHPROG), maximum tolerated concentration (MTC) filtered results only (AID 2283914; active = hit-call score of the fitted dose curve at least 0.9, where 1 is the maximum; inactive = score below 0.9). To be noted: actives raise or lower the signal. In short, it runs like this: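 Forskolin 10 uM, 48 h prestim → test cmpd in DMSO (0.1% final), 48 h → medium MTBE extraction → LC-MS/MS quant of 17alpha-OH-progesterone. Bidirectional fit vs DMSO; no MTT-based MTC filtering.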

Assay [14] can be described thus: CEETOX_H295R_ANDR_noMTC: CeeTox H295R High-throughput Steroidogenesis Assay for Androstenedione (ANDR), maximum tolerated concentration (MTC) filtered results only (AID 2283915; active = hit-call score of the fitted dose curve at least 0.9, where 1 is the maximum; inactive = score below 0.9). The settings on record: actives raise or lower the signal. In short, it runs like this: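 H295R cells, passage 10 or below, prestimulated 48 h with 10 uM forskolin, then exposed 48 h to chemical in 0.1% DMSO. Medium androstenedione extracted with MTBE, quantified by HPLC-MS/MS; concentrations not MTC-filtered; bidirectional fit versus DMSO.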

Assay [15] is described as follows: CEETOX_H295R_CORTISOL_noMTC: CeeTox H295R High-throughput Steroidogenesis Assay for Cortisol, maximum tolerated concentration (MTC) filtered results only (AID 2283916; active = hit-call score of the fitted dose curve at least 0.9, where 1 is the maximum; inactive = score below 0.9). To be noted: actives raise or lower the signal. An outline of the steps: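 Cortisol secretion measured by LC-MS/MS after 48 h chemical treatment (final 0.1% DMSO) of forskolin-primed (10 uM, 48 h) H295R cells; gain or loss fitted relative to DMSO, without maximum-tolerated-concentration filtering.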

The nature of assay [16]: CEETOX_H295R_CORTIC_noMTC: CeeTox H295R High-throughput Steroidogenesis Assay for Corticosterone (CORTIC), maximum tolerated concentration (MTC) filtered results only (AID 2283917; active = hit-call score of the fitted dose curve at least 0.9, where 1 is the maximum; inactive = score below 0.9). To be noted: actives raise or lower the signal. In short, it runs like this: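 Following OECD 456 with minor changes, H295R cultures received 10 uM forskolin for 48 h, then test chemical at 0.1% DMSO for 48 h. Media steroids were extracted and measured by LC-MS/MS.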

The nature of assay [17]: CEETOX_H295R_DOC_noMTC: CeeTox H295R High-throughput Steroidogenesis Assay for DOC, maximum tolerated concentration (MTC) filtered results only (AID 2283918; active = hit-call score of the fitted dose curve at least 0.9, where 1 is the maximum; inactive = score below 0.9). The settings on record: actives raise or lower the signal. In short, it runs like this:
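11-Deoxycorticosterone secreted by human adrenal H295R cells quantified by HPLC-MS/MS after 48 h chemical exposure (0.1% DMSO), following 48 h 10 uM forskolin prestimulation. Concentrations not filtered by MTT-derived MTC; bidirectional fitting.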

The nature of assay [18]: CEETOX_H295R_ESTRADIOL_noMTC: CeeTox H295R High-throughput Steroidogenesis Assay for Estradiol, maximum tolerated concentration (MTC) filtered results only (AID 2283919; active = hit-call score of the fitted dose curve at least 0.9, where 1 is the maximum; inactive = score below 0.9). The settings on record: actives raise or lower the signal. In short, it runs like this:
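H295R human adrenal cells pre-stimulated 48 h with 10 uM forskolin, then exposed 48 h to chemical (0.1% DMSO final). Estradiol in medium measured by HPLC-MS/MS after MTBE extraction and dansyl derivatization; bidirectional fit versus DMSO, concentrations not MTT-filtered.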

Assay [19] in a line: CEETOX_H295R_PROG_noMTC: CeeTox H295R High-throughput Steroidogenesis Assay for Progesterone (PROG), maximum tolerated concentration (MTC) filtered results only (AID 2283920; active = hit-call score of the fitted dose curve at least 0.9, where 1 is the maximum; inactive = score below 0.9). The settings on record: actives raise or lower the signal. An outline of the steps: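 H295R cells; forskolin 10 uM x 48 h prestim; test cpd 48 h, 0.1% DMSO final; media progesterone via LC-MS/MS; bidirectional fit vs DMSO; no MTT-based MTC filter applied.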

Assay [20] is described as follows: CEETOX_H295R_ESTRONE_noMTC: CeeTox H295R High-throughput Steroidogenesis Assay for Estrone, maximum tolerated concentration (MTC) filtered results only (AID 2283921; active = hit-call score of the fitted dose curve at least 0.9, where 1 is the maximum; inactive = score below 0.9). The settings on record: actives raise or lower the signal. In short, it runs like this: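 H295R cells prestimulated 48 h with 10 uM forskolin, then exposed 48 h to chemical in 0.1% DMSO; medium estrone measured by HPLC-MS/MS after MTBE extraction and dansyl derivatization, fitted bidirectionally versus DMSO without MTT-based MTC filtering.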

Sequence of Peroxisome proliferator-activated receptor gamma (Homo sapiens) (P37231 whole entry, looked up, the tested form may be a part): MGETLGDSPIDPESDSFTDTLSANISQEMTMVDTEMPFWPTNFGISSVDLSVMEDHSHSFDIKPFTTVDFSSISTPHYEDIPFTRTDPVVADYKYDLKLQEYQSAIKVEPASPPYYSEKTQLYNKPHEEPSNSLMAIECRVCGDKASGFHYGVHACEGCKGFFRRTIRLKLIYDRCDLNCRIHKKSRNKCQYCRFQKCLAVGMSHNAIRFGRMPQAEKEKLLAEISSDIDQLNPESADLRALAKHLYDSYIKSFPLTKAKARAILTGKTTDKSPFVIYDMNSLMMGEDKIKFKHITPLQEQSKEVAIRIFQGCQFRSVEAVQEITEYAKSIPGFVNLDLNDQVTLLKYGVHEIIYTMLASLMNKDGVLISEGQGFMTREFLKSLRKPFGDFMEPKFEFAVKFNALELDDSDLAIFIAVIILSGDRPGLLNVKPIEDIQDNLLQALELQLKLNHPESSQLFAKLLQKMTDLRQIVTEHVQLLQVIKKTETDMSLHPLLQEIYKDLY
Sequence of zebrafish Thyroid Hormone Receptor beta (TRb), thrb (gene 30607) (Q9PVE4 whole entry, looked up, the tested form may be a part): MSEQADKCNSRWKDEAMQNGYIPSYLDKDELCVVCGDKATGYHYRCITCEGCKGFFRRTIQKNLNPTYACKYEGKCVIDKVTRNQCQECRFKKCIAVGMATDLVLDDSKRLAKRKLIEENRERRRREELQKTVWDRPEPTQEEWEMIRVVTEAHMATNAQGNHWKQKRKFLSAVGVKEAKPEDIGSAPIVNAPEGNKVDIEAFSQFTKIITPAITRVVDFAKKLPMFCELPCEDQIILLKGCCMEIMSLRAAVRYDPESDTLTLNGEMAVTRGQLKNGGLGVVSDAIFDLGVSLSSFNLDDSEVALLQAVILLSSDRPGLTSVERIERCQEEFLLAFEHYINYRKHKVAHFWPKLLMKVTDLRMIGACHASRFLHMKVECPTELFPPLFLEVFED
Sequence of zebrafish Thyroid Hormone Receptor alpha (TRa), thraa (gene 30670) (Q98867 whole entry, looked up, the tested form may be a part): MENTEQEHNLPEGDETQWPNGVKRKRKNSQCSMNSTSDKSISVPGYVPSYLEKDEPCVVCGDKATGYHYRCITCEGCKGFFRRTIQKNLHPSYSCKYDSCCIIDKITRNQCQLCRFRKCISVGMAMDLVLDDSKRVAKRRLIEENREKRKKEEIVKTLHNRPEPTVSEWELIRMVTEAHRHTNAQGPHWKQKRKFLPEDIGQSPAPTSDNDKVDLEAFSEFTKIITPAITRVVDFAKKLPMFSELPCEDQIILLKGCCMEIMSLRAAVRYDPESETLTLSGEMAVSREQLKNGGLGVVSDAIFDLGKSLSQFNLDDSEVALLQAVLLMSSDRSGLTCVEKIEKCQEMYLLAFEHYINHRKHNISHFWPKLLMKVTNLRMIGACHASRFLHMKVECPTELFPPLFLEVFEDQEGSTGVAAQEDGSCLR
Sequence of Nuclear receptor subfamily 1 group I member 2 (Mus musculus) (O54915 whole entry, looked up, the tested form may be a part): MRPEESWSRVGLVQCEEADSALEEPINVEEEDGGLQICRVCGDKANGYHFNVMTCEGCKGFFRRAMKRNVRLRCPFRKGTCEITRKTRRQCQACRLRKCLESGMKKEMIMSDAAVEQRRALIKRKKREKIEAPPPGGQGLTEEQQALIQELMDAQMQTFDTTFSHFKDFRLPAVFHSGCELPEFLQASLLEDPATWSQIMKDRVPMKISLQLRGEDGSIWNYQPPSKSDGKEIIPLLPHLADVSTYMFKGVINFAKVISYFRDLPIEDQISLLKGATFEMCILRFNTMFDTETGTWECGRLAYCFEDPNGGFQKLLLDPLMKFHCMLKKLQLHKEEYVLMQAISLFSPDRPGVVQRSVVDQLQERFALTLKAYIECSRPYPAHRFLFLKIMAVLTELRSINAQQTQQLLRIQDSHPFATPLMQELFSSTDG

`Cc1cc(C(C)(C)C)c(O)c(C(C)(C)C)c1`: the outcome in [1] was inactive.

As to `NC(=NCCCCCCN=C(N)/N=C(\N)Nc1ccc(Cl)cc1)/N=C(\N)Nc1ccc(Cl)cc1`, in assay [1], the result was inactive.

As to `NCCN`, the AC50 in assay [1] is 4.18 µM (active).

Consider `O=C1OC2(c3ccccc31)c1cc(I)c(O)c(I)c1Oc1c2cc(I)c(O)c1I`, for which the AC50 in assay [1] was 0.248 µM (active).

Take `Cc1[nH]nc2c1N=C(c1ccccc1Cl)c1cc([N+](=O)[O-])ccc1N2`: the result in assay [1] was inactive.

`O=C(O)C(=O)O`: the outcome in assay [1] was inactive.

Take `O=C(O)C(F)(F)OC(F)(F)C(F)(F)OC(F)(F)C(F)(F)OC(F)(F)C(F)(F)C(F)(F)C(F)(F)F`: the result in [1] was inactive.

As for `C[C@]12CC[C@@H]3c4ccc(O)cc4CC[C@H]3[C@@H]1C[C@@H](O)[C@@H]2O`, in assay [2], the half-maximal activity concentration (AC50) was 0.0308 µM (active). Moreover, the call in assay [3], in assay [4], in assay [5], in assay [6], in [7] and in [8] was inactive. Further, the compound was called inactive in [9] and in assay [10].

For the compound `CCCCC(CC)C(=O)O` (stereo unspecified), in [1], the outcome was inactive.

Take `CC(C)c1c(C(=O)Nc2ccccc2)c(-c2ccccc2)c(-c2ccc(F)cc2)n1CC[C@@H](O)C[C@@H](O)CC(=O)O`: the outcome in assay [1] was inactive.

Regarding `CN(CCO)S(=O)(=O)C(F)(F)C(F)(F)C(F)(F)C(F)(F)C(F)(F)C(F)(F)C(F)(F)C(F)(F)F`, the result in assay [1] was inactive.

In the case of `Cc1cc(Cc2cc(C)cc(C(C)(C)C)c2O)c(O)c(C(C)(C)C)c1`, the result in assay [1] was inactive.

With `C/C=C/C(=O)C1=C(C)CCCC1(C)C`, the call in assay [11], in assay [12], in assay [15], in assay [16], in assay [18] and in assay [20] was inactive. For the same compound, the half-maximal activity concentration (AC50) is 37.1 µM (active) in assay [13], 31.3 µM (active) in [14], 12.2 µM (active) in [17] and 10.6 µM (active) in assay [19].

For `OCC(F)(F)C(F)(F)C(F)(F)C(F)(F)C(F)(F)C(F)(F)C(F)(F)C(F)(F)C(F)(F)C(F)(F)C(F)(F)F`, the outcome in assay [1] was inactive.
